# Measured values from PMC11062922 (Nature Chemical Biology, 2023).
# Where two headings read alike, the source gives them in different places.
# Key:
# ABL1 = tested on: ABL1; set-up: species or system human, MV4-11 + K-562 + COLO205 + SK-N-BE2 + OVCAR-8; settings: read-out: apparent Kd, compound concentrations: 100 nM and 1000 nM (sheet 'Samples'), n = 1
# ABL2 = tested on: ABL2; set-up: species or system human, MV4-11 + K-562 + COLO205 + SK-N-BE2 + OVCAR-8; settings: read-out: apparent Kd, compound concentrations: 100 nM and 1000 nM (sheet 'Samples'), n = 1
# ACVR1B = tested on: ACVR1B; set-up: species or system human, MV4-11 + K-562 + COLO205 + SK-N-BE2 + OVCAR-8; settings: read-out: apparent Kd, compound concentrations: 100 nM and 1000 nM (sheet 'Samples'), n = 1
# BCR = tested on: BCR; set-up: species or system human, MV4-11 + K-562 + COLO205 + SK-N-BE2 + OVCAR-8; settings: read-out: apparent Kd, compound concentrations: 100 nM and 1000 nM (sheet 'Samples'), n = 1
# FYN = tested on: FYN; set-up: species or system human, MV4-11 + K-562 + COLO205 + SK-N-BE2 + OVCAR-8; settings: read-out: apparent Kd, n = 1
# GAK = tested on: GAK; set-up: species or system human, MV4-11 + K-562 + COLO205 + SK-N-BE2 + OVCAR-8; settings: read-out: apparent Kd, compound concentrations: 100 nM and 1000 nM (sheet 'Samples'), n = 1
# HCK = tested on: HCK; set-up: species or system human, MV4-11 + K-562 + COLO205 + SK-N-BE2 + OVCAR-8; settings: read-out: apparent Kd, compound concentrations: 100 nM and 1000 nM (sheet 'Samples'), n = 1
# LCK = tested on: LCK; set-up: species or system human, MV4-11 + K-562 + COLO205 + SK-N-BE2 + OVCAR-8; settings: read-out: apparent Kd, n = 1
# PTK6 = tested on: PTK6; set-up: species or system human, MV4-11 + K-562 + COLO205 + SK-N-BE2 + OVCAR-8; settings: read-out: apparent Kd, compound concentrations: 100 nM and 1000 nM (sheet 'Samples'), n = 1
# RIPK2 = tested on: RIPK2; set-up: species or system human, MV4-11 + K-562 + COLO205 + SK-N-BE2 + OVCAR-8; settings: read-out: apparent Kd, compound concentrations: 100 nM and 1000 nM (sheet 'Samples'), n = 1
# RIPK3 = tested on: RIPK3; set-up: species or system human, MV4-11 + K-562 + COLO205 + SK-N-BE2 + OVCAR-8; settings: read-out: apparent Kd, compound concentrations: 100 nM and 1000 nM (sheet 'Samples'), n = 1
# TNK1 = tested on: TNK1; set-up: species or system human, MV4-11 + K-562 + COLO205 + SK-N-BE2 + OVCAR-8; settings: read-out: apparent Kd, compound concentrations: 100 nM and 1000 nM (sheet 'Samples'), n = 1
# YES1 = tested on: YES1; set-up: species or system human, MV4-11 + K-562 + COLO205 + SK-N-BE2 + OVCAR-8; settings: read-out: apparent Kd, compound concentrations: 100 nM and 1000 nM (sheet 'Samples'), n = 1
# CLK1 = tested on: CLK1; set-up: species or system human, MV4-11 + K-562 + COLO205 + SK-N-BE2 + OVCAR-8; settings: read-out: apparent Kd, compound concentrations: 100 nM and 1000 nM (sheet 'Samples'), n = 1
# CLK4 = tested on: CLK4; set-up: species or system human, MV4-11 + K-562 + COLO205 + SK-N-BE2 + OVCAR-8; settings: read-out: apparent Kd, compound concentrations: 100 nM and 1000 nM (sheet 'Samples'), n = 1
# CSNK2A1;CSNK2A3 = tested on: CSNK2A1;CSNK2A3; set-up: species or system human, MV4-11 + K-562 + COLO205 + SK-N-BE2 + OVCAR-8; settings: read-out: apparent Kd, n = 1
# CSNK2A2 = tested on: CSNK2A2; set-up: species or system human, MV4-11 + K-562 + COLO205 + SK-N-BE2 + OVCAR-8; settings: read-out: apparent Kd, compound concentrations: 100 nM and 1000 nM (sheet 'Samples'), n = 1
# Q6ZSR9 = Q6ZSR9 (human, UniProt Q6ZSR9); set-up: species or system MV4-11 + K-562 + COLO205 + SK-N-BE2 + OVCAR-8; settings: read-out: apparent Kd, n = 1
# RET = tested on: RET; set-up: species or system human, MV4-11 + K-562 + COLO205 + SK-N-BE2 + OVCAR-8; settings: read-out: apparent Kd, compound concentrations: 100 nM and 1000 nM (sheet 'Samples'), n = 1
# AAK1 = tested on: AAK1; set-up: species or system human, MV4-11 + K-562 + COLO205 + SK-N-BE2 + OVCAR-8; settings: read-out: apparent Kd, n = 1
# [1] = compound concentrations:100 nM and 1000 nM (sheet 'Samples')
# Q6ZSR9, sequence (Q6ZSR9 whole entry, looked up): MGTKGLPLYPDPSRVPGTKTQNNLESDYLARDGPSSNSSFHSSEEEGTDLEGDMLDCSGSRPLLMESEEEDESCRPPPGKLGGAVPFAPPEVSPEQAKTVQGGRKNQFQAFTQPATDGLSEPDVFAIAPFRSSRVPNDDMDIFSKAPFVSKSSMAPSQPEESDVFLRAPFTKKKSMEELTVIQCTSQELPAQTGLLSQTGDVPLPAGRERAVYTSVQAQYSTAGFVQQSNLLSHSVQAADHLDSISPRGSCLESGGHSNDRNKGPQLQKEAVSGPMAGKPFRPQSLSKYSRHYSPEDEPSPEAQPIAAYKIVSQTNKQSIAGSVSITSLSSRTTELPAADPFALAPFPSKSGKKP
smiles,measurement,setting,value
CC(C)c1nc(-c2cccc(NS(=O)(=O)c3ccccc3)c2)c(-c2ccnc(Nc3ccc4c(c3)CN(C)CC4)n2)s1 [GSK1649598A],potency estimated from few doses,ABL1; CATDS: 2.01463365951845E-2,368 nM
same,potency estimated from few doses,ABL2; CATDS: 3.9720351054025098E-2,93.8 nM
same,potency estimated from few doses,ACVR1B; CATDS: 1.6553743316138101E-2,628 nM
same,potency estimated from few doses,BCR; CATDS: 1.4720639450574301E-2,924 nM
same,potency estimated from few doses,"FYN; compound concentrations: 100 nM and 1000 nM (sheet 'Samples'), CATDS: 1.9244455455098501E-2",413 nM
same,potency estimated from few doses,GAK; CATDS: 0.115621915519597,19.8 nM
same,potency estimated from few doses,HCK; CATDS: 1.6425065187182699E-2,643 nM
same,potency estimated from few doses,"LCK; compound concentrations: 100 nM and 1000 nM (sheet 'Samples'), CATDS: 3.58702015349356E-2",112 nM
same,potency estimated from few doses,PTK6; CATDS: 1.42958167275793E-2,1030 nM
same,potency estimated from few doses,RIPK2; CATDS: 2.88864910940058E-2,167 nM
same,potency estimated from few doses,RIPK3; CATDS: 1.96372512533491E-2,392 nM
same,potency estimated from few doses,TNK1; CATDS: 3.1602555545839801E-2,141 nM
same,potency estimated from few doses,YES1; CATDS: 2.5454428176696801E-2,216 nM
O=C1N=C(NCc2cccs2)SC1Cc1ccc2ncccc2c1 (stereo not drawn) [RO4629078-000],potency estimated from few doses,ABL1; CATDS: 1.03104130889283E-2,621 nM
same,potency estimated from few doses,ABL2; CATDS: 1.75956171974825E-2,217 nM
same,potency estimated from few doses,BCR; CATDS: 1.49763815406264E-2,286 nM
same,potency estimated from few doses,CLK1; CATDS: 1.45453045118455E-2,302 nM
same,potency estimated from few doses,CLK4; CATDS: 1.03422471087564E-2,616 nM
same,potency estimated from few doses,"CSNK2A1;CSNK2A3; compound concentrations: 100 nM and 1000 nM (sheet 'Samples'), CATDS: 1.1621769953454601E-2",472 nM
same,potency estimated from few doses,CSNK2A2; CATDS: 1.0295745768990301E-2,623 nM
same,potency estimated from few doses,"FYN; compound concentrations: 100 nM and 1000 nM (sheet 'Samples'), CATDS: 9.7047847946103404E-3",723 nM
same,potency estimated from few doses,GAK; CATDS: 1.7863526328031998E-2,211 nM
same,potency estimated from few doses,HCK; CATDS: 1.13886455432966E-2,493 nM
same,potency estimated from few doses,"LCK; compound concentrations: 100 nM and 1000 nM (sheet 'Samples'), CATDS: 1.24730570121841E-2",406 nM
same,potency estimated from few doses,PTK6; CATDS: 9.8307432544906398E-3,699 nM
same,potency estimated from few doses,"Q6ZSR9; compound concentrations: 100 nM and 1000 nM (sheet 'Samples'), CATDS: 1.4224903483056099E-2",314 nM
same,potency estimated from few doses,RET; CATDS: 1.39088138771742E-2,328 nM
same,potency estimated from few doses,RIPK2; CATDS: 9.4422951571236906E-3,777 nM
same,potency estimated from few doses,TNK1; CATDS: 2.1497624040677302E-2,158 nM
same,potency estimated from few doses,YES1; CATDS: 1.15943383738287E-2,474 nM
COc1cc(Nc2nccc(N3CCC(NC(=O)C4COc5ccccc5O4)C3)n2)cc(OC)c1OC (stereo not drawn) [GSK1379761A],potency estimated from few doses,"AAK1; compound concentrations: 100 nM and 1000 nM (sheet 'Samples'), CATDS: 0.26357344915845798",1120 nM
same,potency estimated from few doses,"Q6ZSR9; compound concentrations: 100 nM and 1000 nM (sheet 'Samples'), CATDS: 0.25714063136794202",1170 nM
O=C1N=C(N[C@@H](CO)c2ccccc2)S/C1=C\c1ccc2ncccc2c1 [RO4554340-000],potency estimated from few doses,"AAK1; compound concentrations: 100 nM and 1000 nM (sheet 'Samples'), CATDS: 0.158998542924943",1190 nM
same,potency estimated from few doses,CLK1; CATDS: 0.44812709075051699,156 nM
same,potency estimated from few doses,CLK4; CATDS: 0.232280366030543,478 nM
same,potency estimated from few doses,"Q6ZSR9; compound concentrations: 100 nM and 1000 nM (sheet 'Samples'), CATDS: 0.16133585717123999",1140 nM
Cl.Oc1cccc(Nc2ccnc3cc(-c4ccncc4)ccc23)c1 [GW494601A],potency estimated from few doses,ABL1; CATDS: 3.6017646503182399E-2,127 nM
same,potency estimated from few doses,ABL2; CATDS: 5.7742248446513503E-2,32.5 nM
same,potency estimated from few doses,ACVR1B; CATDS: 4.2820592961585899E-2,73.7 nM
same,potency estimated from few doses,BCR; CATDS: 9.7304657047822804E-2,10.5 nM
same,potency estimated from few doses,"FYN; compound concentrations: 100 nM and 1000 nM (sheet 'Samples'), CATDS: 2.0819366263931199E-2",1150 nM
same,potency estimated from few doses,GAK; CATDS: 8.36996948680125E-2,14.1 nM
same,potency estimated from few doses,HCK; CATDS: 2.0776424104180801E-2,1170 nM
same,potency estimated from few doses,PTK6; CATDS: 1.98277031575195E-2,1530 nM
same,potency estimated from few doses,RET; CATDS: 7.2637191041935695E-2,19 nM
same,potency estimated from few doses,RIPK2; CATDS: 0.103970438166355,9.31 nM
same,potency estimated from few doses,RIPK3; CATDS: 6.8751849319998101E-2,21.5 nM
CC(C)c1cc(-c2ccc3c(N)n[nH]c3c2)nc(N)n1 [GSK2250882A],potency estimated from few doses,AAK1; [1],838 nM
same,potency estimated from few doses,Q6ZSR9; [1],1370 nM
Cc1cccc(-c2cc(-c3c[nH]nc3-c3ccccn3)ccn2)c1 [GW679395X],potency estimated from few doses,CSNK2A1;CSNK2A3; [1],2120 nM
same,potency estimated from few doses,FYN; [1],1290 nM
same,potency estimated from few doses,LCK; [1],1330 nM
O=C1N=C(NCCc2cccc(Cl)c2)S/C1=C\c1ccc2ncccc2c1 [RO4509201-000],potency estimated from few doses,"AAK1; compound concentrations: 100 nM and 1000 nM (sheet 'Samples'), CATDS: 5.6248629663802403E-2",1640 nM
same,potency estimated from few doses,CLK1; CATDS: 0.11223755313714801,275 nM
same,potency estimated from few doses,CLK4; CATDS: 0.15614566648302999,153 nM
same,potency estimated from few doses,"CSNK2A1;CSNK2A3; compound concentrations: 100 nM and 1000 nM (sheet 'Samples'), CATDS: 0.170383689424982",133 nM
same,potency estimated from few doses,CSNK2A2; CATDS: 0.201313292648233,103 nM
COc1cccc(-n2ncc3c(N/N=C/c4ccc(C(=O)NCCN(C)C)cc4)ncnc32)c1.Cl [GW784307A],potency estimated from few doses,ABL1; CATDS: 7.2174093506066003E-2,114 nM
same,potency estimated from few doses,ABL2; CATDS: 3.8634429049696897E-2,479 nM
same,potency estimated from few doses,ACVR1B; CATDS: 4.53928679778344E-2,315 nM
same,potency estimated from few doses,BCR; CATDS: 0.110130424240114,53.4 nM
same,potency estimated from few doses,CLK1; CATDS: 2.9878019560437799E-2,1060 nM
same,potency estimated from few doses,CLK4; CATDS: 3.0333782570854902E-2,1010 nM
same,potency estimated from few doses,"CSNK2A1;CSNK2A3; compound concentrations: 100 nM and 1000 nM (sheet 'Samples'), CATDS: 5.2102189470279198E-2",227 nM
same,potency estimated from few doses,CSNK2A2; CATDS: 8.6711561514054597E-2,80.9 nM
same,potency estimated from few doses,GAK; CATDS: 2.92049494926887E-2,1160 nM
